From PubChem
VP16 counter: inhibits Gal4-VP16 luciferase reporter, ROR gamma counter-screen; Drosophila S2 Gal4-VP16 UAS-luciferase, luminescence, 20 h; Potency, µM (series often up to 53.6 µM), inactives show at the highest dose activity, negative = inhibition, hits mostly inhibitors; 3.5% of 310,000 active; AID 2546;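 note: Gal4-VP16 expression switched on by copper sulfate through the metallothionein promoter; potency is the fitted concentration of half-maximal effect; % is set by controls: 0 for no effect and ±100 for the full control effect; nearly all actives have a fitted effect of over 50% in size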
RORgamma inh: inhibitors of mouse ROR gamma transcriptional activity; Drosophila S2 Gal4-RORgamma UAS-luciferase reporter, 20 h; Potency, µM (doses to about 53.6 µM), inactives show at the highest dose activity change, negative = inhibition, most hits filed as inhibitors; 5.4% of 310,000 active; AID 2551; note: potency is the fitted concentration of half-maximal effect; % is set by controls: 0 for no effect and ±100 for the full control effect; nearly all actives have a fitted effect of over 60% in size
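Luminescence from a UAS-regulated Photinus luciferase reporter in stably transfected Drosophila Schneider cells is measured; decreased signal marks ROR gamma inhibition. Fusion expression is induced by 700 uM copper sulfate for 20 hr.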
CBFb-RUNX1 inh: blocks binding between human CBF-beta and RUNX1. Q01196+Q13951. AlphaScreen CBFb-His/RUNX1-biotin binding, biochemical. Potency, µM (highest dose often 59.8 µM), inactives show at the top dose activity, negative = inhibition, usual class: inhibitors. 230,000 tested, under 10 active. AID 1477; note: % of control where 0% means no effect
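AlphaScreen binding: CBFb-His and RUNX1-biotin (30 nM each) preincubated 20 min, compound added for 15 min, then nickel and streptavidin beads for 90 min, all at room temperature. Disruption of the interaction by any mechanism counts as activity.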
CtBP-E1A blk: blocks the CtBP interaction with E1A; 0.49% of 340,000 active; AlphaScreen GST-E1A/His-CtBP binding, 1536-well; hits give low values; activity change, % (test concentration not listed); AID 651724; in the data active = activity change below about -65%; inconclusive = mostly about -30% to -63%; note: % is set by controls: 0 for no effect and ±100 for the full control effect
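GST-E1A and His-tagged CtBP (125 nM each as 5X stock) were preincubated with pin-transferred compound for 2 h at 37 °C in the dark, then glutathione donor and nickel acceptor beads were added for 1 h before AlphaScreen reading.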
Six1-Eya2 inh: Six1/Eya2 interaction inhibition | activity change, % (test concentration not listed) | AlphaScreen GST-Six1/His-Eya2 binding, biochemical; hits give low values | Q15475+O00167 | 0.56% of 360,000 active; in the data active = activity change below about -65%; inconclusive = mostly about -30% to -63%; note: % is set by controls: 0 for no effect and ±100 for the full control effect
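Homogeneous AlphaScreen proximity assay pairing GST-Six1 with His-tagged Eya2 (added as 5X mix: 250 nM and 500 nM) in 50 mM Tris pH 8.0, 300 mM NaCl, 1 mM TCEP. Glutathione donor and nickel acceptor beads; 1 h, 37 °C, dark.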
MBNL1-CUG inh: MBNL1-poly(CUG) RNA binding inhibition; Q9NR56; TR-FRET MBNL1-His/biotin-(CUG)12 binding, 665/545 ratio; Potency, µM (highest dose often 57.5 µM), without a hit: at the highest dose activity change, negative = inhibition, usual class: inhibitors; 0.036% of 280,000 active; active = well fitted inhibition curve with a large enough effect in the signal ratio, with a control signal flat, not every such curve was filed as active; inconclusive = small, poorly fitted or top-dose-only effect, or effect the other way, or a change in a side signal; inactive = no such curve, though single readings can be large or run the other way; the % refers to the signal ratio; note: potency is the fitted concentration of half-maximal effect; % is set by controls: 0 for no effect and ±100 for the full control effect
Target sequence (Q9NR56 whole entry, looked up): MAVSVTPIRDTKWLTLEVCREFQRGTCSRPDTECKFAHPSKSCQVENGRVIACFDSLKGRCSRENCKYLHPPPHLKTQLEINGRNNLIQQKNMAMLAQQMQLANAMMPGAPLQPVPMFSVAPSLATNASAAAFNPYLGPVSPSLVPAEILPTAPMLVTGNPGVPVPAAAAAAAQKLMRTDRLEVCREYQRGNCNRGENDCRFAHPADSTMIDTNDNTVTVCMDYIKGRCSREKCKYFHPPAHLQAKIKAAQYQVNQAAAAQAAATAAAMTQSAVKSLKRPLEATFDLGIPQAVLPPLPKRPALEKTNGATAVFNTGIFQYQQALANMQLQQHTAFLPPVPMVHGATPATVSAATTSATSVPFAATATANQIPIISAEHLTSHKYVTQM
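Compounds (final 92 nM to 58 uM) are added to His-tagged MBNL1 and biotin-(CUG)12, then terbium anti-His antibody and streptavidin-XL665 (5 nM final). After 60 min at room temperature, the 665/545 nm ratio is read.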
Active calls of the source: *; [ ] = remark or other dose. An excerpt weighted towards active compounds, which were near 5.5% of everything screened. Unless noted, calls come from the whole dose curve; as a rule, active = well fitted curve in the direction sought with a large enough effect; inconclusive = small, poorly fitted or top-dose-only effect, or another doubt; inactive = no such curve, though single readings can be large; an effect the other way counts as inactive or inconclusive.

CN(Cc1ccc(OCC(O)CN2CCCCC2)cc1)Cc1ccnc2ccccc12 (stereo unspecified) was read as VP16 counter 6.3µM*, RORgamma inh 7.1µM*, CBFb-RUNX1 inh 5%, Six1-Eya2 inh 5 and MBNL1-CUG inh 6%.
Screening Cc1ccc(N=C2C(=S)N(c3ccc(C)cc3)C(=N)N2/N=C/c2ccc(Cl)cc2)cc1 returned VP16 counter 3.2µM*, RORgamma inh 2.5µM*, CBFb-RUNX1 inh -4%, CtBP-E1A blk -12, Six1-Eya2 inh -20 and MBNL1-CUG inh 22%.
`O=[N+]([O-])c1ccccc1C=NN1CCCCCC1` gave CtBP-E1A blk inconclusive and Six1-Eya2 inh -70*.
Cc1nnc(NC(=O)c2ccc(N3CCCC3=O)cc2)s1 was read as CtBP-E1A blk 2 and Six1-Eya2 inh -2.
For CCCc1nc(Nc2nc3ccccc3o2)nc(C)c1C(=O)OCC the results were VP16 counter inconclusive, RORgamma inh 6.3µM*, CBFb-RUNX1 inh 6%, CtBP-E1A blk 3, Six1-Eya2 inh -1 and MBNL1-CUG inh -1%.
For CCOC(=O)N1CCN(C(=S)Nc2ccccc2C)CC1 the results were VP16 counter -5%, RORgamma inh -19%, CBFb-RUNX1 inh 1%, CtBP-E1A blk 3, Six1-Eya2 inh 5 and MBNL1-CUG inh -4%.
C=CCNC(=S)N/N=C/c1ccc(C)c([N+](=O)[O-])c1 was read as VP16 counter 4.5µM*, RORgamma inh 1.1µM*, CBFb-RUNX1 inh 0%, CtBP-E1A blk -4, Six1-Eya2 inh 1 and MBNL1-CUG inh 10%[11.5 µM].
Screening Cc1ncc(CN2CCN(CCc3ccccc3)C(CCO)C2)s1 (stereo unspecified) returned VP16 counter 2%, RORgamma inh -16%, CBFb-RUNX1 inh -2%, CtBP-E1A blk 6, Six1-Eya2 inh 5 and MBNL1-CUG inh -7%.
Screening O=C(NNC(=O)c1ccc(O)cc1O)c1ccc(-c2ccccc2)cc1 returned VP16 counter -7%, RORgamma inh -34%, Six1-Eya2 inh 0 and MBNL1-CUG inh 57%.
Cc1ccc(NC(=S)NCC2CCN(C(C)c3ccccc3)C2)cc1 (stereo unspecified) was read as VP16 counter inconclusive, RORgamma inh inconclusive, CBFb-RUNX1 inh -9%, CtBP-E1A blk -6, Six1-Eya2 inh -3 and MBNL1-CUG inh -17%.
For CCCCCC(=O)NC(=S)Nc1ccc(NC(=O)c2ccco2)cc1 the results were VP16 counter inconclusive, RORgamma inh 10µM*, CBFb-RUNX1 inh -2%, CtBP-E1A blk -3, Six1-Eya2 inh 0 and MBNL1-CUG inh 1%.
Screening Cc1cc(/C=C(/C#N)c2nc3ccccc3[nH]2)c(C)n1-c1cc(C(=O)O)cc(C(=O)O)c1 returned VP16 counter 5%, RORgamma inh 29%, CBFb-RUNX1 inh -29%, CtBP-E1A blk -66*, Six1-Eya2 inh -69* and MBNL1-CUG inh inconclusive.
`COCCN(C(=O)c1ccc(N2CCCC2=O)cc1)c1c(N)n(Cc2ccccc2)c(=O)[nH]c1=O` gave CtBP-E1A blk -9 and Six1-Eya2 inh 3.
Screening COc1ccc(C/C(C)=N/NC(=S)Nc2ccccc2)cc1 returned VP16 counter inconclusive, RORgamma inh 20µM*, CBFb-RUNX1 inh -1%, Six1-Eya2 inh -2 and MBNL1-CUG inh 5%.
Screening Cc1nn(C)c(C)c1CN(Cc1nc(CCC(C)C)no1)C(C)C returned VP16 counter 4µM*, RORgamma inh 7.1µM*, CBFb-RUNX1 inh 11%, CtBP-E1A blk -5, Six1-Eya2 inh 7 and MBNL1-CUG inh -15%.
For COc1ccccc1Nc1nc(-c2sc(NC(=O)c3ccc([N+](=O)[O-])cc3)nc2C)cs1 the results were VP16 counter -30%, RORgamma inh 4µM*, CBFb-RUNX1 inh -24% and MBNL1-CUG inh inconclusive.
c1ccc2[nH]c(-c3cnco3)cc2c1 was read as VP16 counter 15%, RORgamma inh 18%, CtBP-E1A blk -8, Six1-Eya2 inh 1 and MBNL1-CUG inh 8%.
For COc1ccc(N2CSC3=C(C#N)C(c4cc(OC)c(OC)cc4OC)CC(=O)N3C2)c(OC)c1 (stereo unspecified) the results were VP16 counter 4%, RORgamma inh 13µM*, CBFb-RUNX1 inh -15%, CtBP-E1A blk -4, Six1-Eya2 inh -11 and MBNL1-CUG inh inconclusive.
For O=C(c1ccncc1)N1CCC2(CC1)CN(c1ccncc1)C2 the results were VP16 counter -10% and RORgamma inh -2%.
COc1cccc(C(=O)Cn2c(NCCO)nc3ccccc32)c1 was read as VP16 counter -11%, RORgamma inh 43%, CBFb-RUNX1 inh 5%, CtBP-E1A blk 3, Six1-Eya2 inh 3 and MBNL1-CUG inh 0%.
Screening CSCCC(NC(=O)c1ccco1)C(=O)NC1CCC(C)CC1 (stereo unspecified) returned CtBP-E1A blk 6 and Six1-Eya2 inh 0.
For Cc1cccc(NC(=S)NC(=O)CC2CC(C)(C)OC2=O)c1 (stereo unspecified) the results were VP16 counter -18%, RORgamma inh 11µM*, CBFb-RUNX1 inh 4%, Six1-Eya2 inh 0 and MBNL1-CUG inh 55%.
N=c1ccn(Cc2ccccc2Cl)cc1 was read as VP16 counter -4%, RORgamma inh 13%, CBFb-RUNX1 inh -3%, CtBP-E1A blk 6, Six1-Eya2 inh 0 and MBNL1-CUG inh -4%.
Screening Cc1cc(Cl)ccc1NC(=S)NCC(O)c1ccccc1 (stereo unspecified) returned VP16 counter inconclusive, RORgamma inh inconclusive, CtBP-E1A blk -4, Six1-Eya2 inh 4 and MBNL1-CUG inh 0%.
For Cc1ccc(C(=O)N/N=C/c2ccc(-c3ccccc3[N+](=O)[O-])o2)cn1 the results were VP16 counter 1%, RORgamma inh 18%, CBFb-RUNX1 inh -2%, CtBP-E1A blk inconclusive, Six1-Eya2 inh -69* and MBNL1-CUG inh inconclusive.
